From PubChem
Pf apPOL inh: Pf-apPOL DNA polymerase inhibition | 0.25% of 210,000 active | AID 1794808 | Recombinant Pf-apPOL, molecular beacon fluorescence, 1.5 h | inhibition, % at 10 µM
mHTT CaM bind: inhibitors of human mutant huntingtin-calmodulin interaction; AlphaScreen His-mHTT/GST-CaM binding, luminescence; inhibition, % at 15 µM; 3.6% of 190,000 active; AID 1671202
Target sequence (P42858 whole entry, looked up, change not shown): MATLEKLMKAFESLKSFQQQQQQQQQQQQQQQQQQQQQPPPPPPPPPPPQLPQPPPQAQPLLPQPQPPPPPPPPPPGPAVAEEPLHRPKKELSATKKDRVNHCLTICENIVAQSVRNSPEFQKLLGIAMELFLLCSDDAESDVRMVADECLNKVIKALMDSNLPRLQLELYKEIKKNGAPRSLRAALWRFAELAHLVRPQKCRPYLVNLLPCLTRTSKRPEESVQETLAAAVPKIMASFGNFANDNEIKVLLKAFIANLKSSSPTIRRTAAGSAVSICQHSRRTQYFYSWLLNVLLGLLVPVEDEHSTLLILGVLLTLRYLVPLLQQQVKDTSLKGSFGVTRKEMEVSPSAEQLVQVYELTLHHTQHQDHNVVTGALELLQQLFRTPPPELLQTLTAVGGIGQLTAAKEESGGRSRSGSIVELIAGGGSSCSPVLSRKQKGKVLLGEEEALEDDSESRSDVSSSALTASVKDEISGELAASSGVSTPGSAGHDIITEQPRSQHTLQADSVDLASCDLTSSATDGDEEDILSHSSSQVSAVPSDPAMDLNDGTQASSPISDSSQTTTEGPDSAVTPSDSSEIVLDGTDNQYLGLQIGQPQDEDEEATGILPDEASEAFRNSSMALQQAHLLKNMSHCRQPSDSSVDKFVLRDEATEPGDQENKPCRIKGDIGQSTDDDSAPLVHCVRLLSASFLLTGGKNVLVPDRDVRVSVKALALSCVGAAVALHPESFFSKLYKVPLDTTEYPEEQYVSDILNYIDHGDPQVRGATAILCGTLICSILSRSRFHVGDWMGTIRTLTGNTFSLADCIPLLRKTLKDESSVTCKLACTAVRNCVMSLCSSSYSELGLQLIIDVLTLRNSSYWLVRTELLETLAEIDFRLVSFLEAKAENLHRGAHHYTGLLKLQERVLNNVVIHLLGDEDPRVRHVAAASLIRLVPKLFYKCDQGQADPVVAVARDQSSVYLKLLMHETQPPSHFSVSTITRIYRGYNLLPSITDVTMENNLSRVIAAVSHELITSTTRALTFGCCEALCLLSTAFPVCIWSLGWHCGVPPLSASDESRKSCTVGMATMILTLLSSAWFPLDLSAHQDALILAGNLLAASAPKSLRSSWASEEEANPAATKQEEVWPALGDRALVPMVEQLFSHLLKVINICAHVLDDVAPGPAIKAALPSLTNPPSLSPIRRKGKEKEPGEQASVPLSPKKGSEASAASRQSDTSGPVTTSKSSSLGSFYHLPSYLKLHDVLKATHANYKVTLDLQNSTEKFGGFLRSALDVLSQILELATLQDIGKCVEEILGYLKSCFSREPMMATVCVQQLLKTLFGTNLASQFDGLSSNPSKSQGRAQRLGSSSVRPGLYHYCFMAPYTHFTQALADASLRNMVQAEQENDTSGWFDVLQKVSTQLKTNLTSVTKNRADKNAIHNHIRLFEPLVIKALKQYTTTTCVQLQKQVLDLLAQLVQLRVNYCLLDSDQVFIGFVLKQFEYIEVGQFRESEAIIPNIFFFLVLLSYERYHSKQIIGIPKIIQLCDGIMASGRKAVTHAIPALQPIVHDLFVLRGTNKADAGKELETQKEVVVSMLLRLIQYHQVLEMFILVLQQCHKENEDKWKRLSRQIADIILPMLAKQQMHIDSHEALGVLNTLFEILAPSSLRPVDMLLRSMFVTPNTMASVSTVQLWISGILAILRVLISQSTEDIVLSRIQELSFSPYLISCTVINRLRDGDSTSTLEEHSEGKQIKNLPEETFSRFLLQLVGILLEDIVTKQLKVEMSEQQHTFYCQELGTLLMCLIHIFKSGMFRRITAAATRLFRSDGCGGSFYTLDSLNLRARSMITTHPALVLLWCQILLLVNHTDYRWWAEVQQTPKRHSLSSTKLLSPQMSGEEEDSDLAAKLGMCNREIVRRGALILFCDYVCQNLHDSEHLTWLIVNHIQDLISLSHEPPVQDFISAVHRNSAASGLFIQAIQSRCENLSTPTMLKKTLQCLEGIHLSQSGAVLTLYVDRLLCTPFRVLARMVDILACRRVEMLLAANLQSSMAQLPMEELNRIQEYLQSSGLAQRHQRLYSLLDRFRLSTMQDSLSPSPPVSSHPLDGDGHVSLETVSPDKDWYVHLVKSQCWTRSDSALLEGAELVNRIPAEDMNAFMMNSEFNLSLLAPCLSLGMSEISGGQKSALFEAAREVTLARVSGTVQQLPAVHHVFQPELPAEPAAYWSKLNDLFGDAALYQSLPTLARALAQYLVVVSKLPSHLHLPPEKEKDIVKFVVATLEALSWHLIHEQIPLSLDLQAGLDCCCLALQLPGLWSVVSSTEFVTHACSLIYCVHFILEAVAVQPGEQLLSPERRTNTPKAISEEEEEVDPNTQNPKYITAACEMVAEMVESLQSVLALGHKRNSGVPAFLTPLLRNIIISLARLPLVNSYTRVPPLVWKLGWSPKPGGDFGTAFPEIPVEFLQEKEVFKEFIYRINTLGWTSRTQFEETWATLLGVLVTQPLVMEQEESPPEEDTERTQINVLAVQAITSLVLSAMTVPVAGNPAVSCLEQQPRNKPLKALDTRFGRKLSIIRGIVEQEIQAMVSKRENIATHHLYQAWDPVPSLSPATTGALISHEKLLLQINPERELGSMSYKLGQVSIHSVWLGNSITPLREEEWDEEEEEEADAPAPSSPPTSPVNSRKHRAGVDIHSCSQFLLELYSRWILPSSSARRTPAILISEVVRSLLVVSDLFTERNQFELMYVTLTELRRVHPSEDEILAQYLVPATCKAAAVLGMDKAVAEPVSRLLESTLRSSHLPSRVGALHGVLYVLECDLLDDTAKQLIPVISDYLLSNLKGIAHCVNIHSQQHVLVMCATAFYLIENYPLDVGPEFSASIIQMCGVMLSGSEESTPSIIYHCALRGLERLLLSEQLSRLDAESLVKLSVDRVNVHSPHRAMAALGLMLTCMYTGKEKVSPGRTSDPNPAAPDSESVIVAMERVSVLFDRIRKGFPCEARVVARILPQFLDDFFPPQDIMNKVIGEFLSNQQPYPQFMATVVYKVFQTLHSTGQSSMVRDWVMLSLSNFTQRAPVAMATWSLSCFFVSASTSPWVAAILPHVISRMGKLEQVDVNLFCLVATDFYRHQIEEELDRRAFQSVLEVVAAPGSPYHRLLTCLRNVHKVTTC
Numbers stand for hits; - = inactive; . = not tested or not shown; ! = not active in a repeat. An excerpt weighted towards active compounds, which were near 3.5% of everything screened. No stated cut-off is given here; in the data, active means inhibition above about 50%; inactive means the rest.

SMILES	Pf apPOL inh	mHTT CaM bind
O=c1ccc2ccc(OCCOc3ccc4ccc(=O)oc4c3)cc2o1	-	-
CC1CCC(C)N(C(=O)c2cc3n(n2)C(C(F)(F)F)CC(c2ccccc2)N3)C1 (configuration not stated)	-	-
CC1CCCC(N2CCN(Cc3ccccc3)CC2)C1 (configuration not stated)	-	-
O=C(CNCCN1CCOCC1)Nc1sc2c(c1C(=O)Nc1ccccc1)CCC2	-	88.9
Cc1ccnc(NC(=O)CSc2nc(C)cc(C)n2)c1	-	-
O=c1/c(=C/c2ccccc2O)sc2n1CN(c1ccc(F)cc1)CN=2	-	-
CCOc1ccccc1CN1CCC(c2nc3cccnc3n2CC)C1 (configuration not stated)	-	-
Cc1ccc(NC(=O)C2(S(=O)(=O)c3ccc(Cl)cc3)CC2)cc1F	84	-
CCCC1N=C(c2ccc(Cl)cc2)CC(c2cccc(OC)c2O)N1 (configuration not stated)	-	52
CCCc1cc(=O)n2[nH]c(Cc3ccccc3)c(-c3ccccc3OC)c2n1	-	-
c1ccc(OCCOc2ccc(-c3cc(C4CCNCC4)[nH]n3)cc2)cc1	-	62
COc1ccc(CSC2=NCCN2)cc1[N+](=O)[O-]	-	-
O=C(CCc1ccccc1)N1CCC(Nc2cccnc2)C1 (configuration not stated)	-	-
Cn1nc(C(=O)NCCc2ccccn2)cc1-c1ccc(F)c(F)c1	-	-
COc1ccc(N2COc3ccc4c(c3C2)OC(=Cc2cc(OC)c(OC)c(OC)c2)C4=O)cc1	-	-
CCOCCCNC(=O)c1cnn2c(C)c(Cc3cc(C)ccc3C)c(C)nc12	-	-
CCOC(=O)c1ccc(Oc2c(C(F)(F)F)oc3c(CN(C)C)c(O)ccc3c2=O)cc1	-	-
CCC(=O)N1CCc2c(nc3cc(-c4ccccc4Cl)[nH]n3c2=O)C1	-	-
O=C(Nc1ccc(S(=O)(=O)Nc2nccs2)cc1)C(Cl)Cl	-	-
COc1cc(/C=C2\C(=O)ON=C2C)cc(Br)c1OC	-	-
CC(=O)NC(/C=C/c1ccccc1)c1cc([N+](=O)[O-])c2cccnc2c1O (configuration not stated)	-	100
COc1ccc(-c2c(C)[nH]n3c(=O)cc(-c4ccccc4)nc23)cc1	-	73
O=C(NCc1ccc2c(c1)OCO2)C1CCCN(Cc2nc(-c3cccs3)no2)C1 (configuration not stated)	-	-
CCc1nccn1Cc1nc(C2CCCCC2)no1	-	-
O=S(=O)(NC1CCN(Cc2ccccc2)CC1)c1ccc2nc(-c3ccccc3)[nH]c2c1	-	87.0
SMILES	Pf apPOL inh	mHTT CaM bind
COc1ccc(C(=O)Nc2nnc(C3CC(=O)N(c4ccccc4)C3)o2)cc1OC (configuration not stated)	-	61.3
C=CCn1c(=O)c(C(=O)Nc2ccccc2)c(O)c2ccccc21	-	-
O=C1c2ccccc2C(=O)c2c(NC3CCCCC3)ccc(NC3CCCCC3)c21	-	.
O=C(CCCc1ccccc1)N1CCCn2nc(-c3ccc(Cl)cc3)cc2C1	-	88
Cc1ccc(N=Cc2cc3c(cc2[N+](=O)[O-])OCO3)cc1Br	-	69
CCOC(=O)N1CCC2(CC1)N=C(c1ccc(OCC)cc1)CC(c1ccccc1O)N2 (configuration not stated)	-	-
CC(C)c1nc(N2CCCC2=O)sc1C(=O)N1CCN(c2ccccc2F)CC1	-	55
O=C(c1ccc(F)cc1)N1CCC(CCNS(=O)(=O)c2ccc(Cl)cc2)CC1	-	55.1
O=C(CSC1CCCC1)NCCn1nc(-c2ccco2)ccc1=O	-	-
COCCNC(=O)c1ccc2c(c1)ncn2-c1ccc(C)cc1C	-	-
COCCC1CCN(C(=O)CN(C)C(=O)c2ccc(Cl)cc2)CC1	-	-
Brc1ccc(CN2CCc3nc(Nc4ccc5c(c4)OCO5)ncc3C2)s1	-	-
CCCc1nc2cccnc2n1C1CCN(C(=O)Cc2ccsc2)C1 (configuration not stated)	-	-
O=C1CCN(CCc2ccccc2)CCN1[C@H](CSc1ccc(Br)cc1)Cc1ccccc1	-	75!
O=S(=O)(Nc1ccc(Nc2ccccc2)cc1)c1ccccc1	-	88
COc1ccc(Nc2nc(-c3ccc(Cl)c(Cl)c3)cs2)cc1	-	-
CC1=C(C#N)C(c2cccs2)C(C#N)=C(C)N1	-	.
O=C(Nc1c2c(nn1-c1cccc(Cl)c1)CSC2)C1CCCCC1	-	-
CC(=O)Nc1cc(C(=O)N2CCN(C3CCCCC3)CC2)c2ccc(C)nc2c1	-	-
CCOc1ccc2c(c1)C(=O)c1cc(OCC(=O)O)ccc1-2	-	-
Cn1ncc(I)c1C(=O)NC1CCCCC1	-	-
Cc1cccc(-n2nc3c(c2NC(=O)/C=C/c2ccccc2)CSC3)c1C	-	94
COc1ccc(C2OCC(CN3CCCCC3)O2)cc1 (configuration not stated)	-	-
Cc1ccc(S(=O)(=O)N2CCN(Cc3noc4ccccc34)CC2)c(C)c1	-	-
COc1ccc2[nH]cc(CCNC(=O)C3CCc4nc(N5CCCC5)ncc4C3)c2c1 (configuration not stated)	-	-
CC(C)c1ccc(NC(=O)C(c2ccccc2)N(C)C(=O)c2cnccn2)cc1 (configuration not stated)	-	-
